Data on 40 molecules can be found in PubChem BioAssay (EPA / NIEHS).

Several values for one entry are separate records, joined by “and”; a condition that tells them apart may be missing. Equal values may be shown once. Activity calls are given as the source filed them. The calls were made as follows: active = hit-call score of the fitted dose curve at least 0.9, where 1 is the maximum; inactive = score below 0.9.

This assay is described as follows: ATG_PBREM_CIS: Attagene CIS-FACTORIAL HepG2 Assay for human Phenobarbital-responsive Enhancer Module (PBREM) (AID 2282955). The following applies: HepG2 PBREM cis-reporter, Attagene multiplexed transcription; actives raise or lower the signal. The protocol: ATG_CIS is a cell-based, multiplexed-readout assay that uses HepG2, a human liver cell line, with measurements taken at 24 hours after chemical dosing in a 24-well plate.ATG_PBREM_CIS is one of 52 assay component(s) measured or calculated from the ATG_CIS assay. It is designed to make measurements of mRNA induction, a form of inducible reporter, as detected with fluorescence intensity signals by Reverse transcription polymerase chain reaction (RT-PCR) and Capillary electrophoresis technology.Data from the assay component ATG_PBREM_CIS was analyzed into 1 assay endpoint. This assay endpoint, ATG_PBREM_CIS, was analyzed with bidirectional fitting relative to DMSO as the negative control and baseline of activity. Using a type of inducible reporter, measures of mRNA for gain or loss-of-signal activity can be used to understand the reporter gene at the transcription factor-level as they relate to the gene NR1I3. Furthermore, this assay endpoint can be referred to as a primary readout, because this assay has produced multiple assay endpoints where this one serves a reporter gene function. To generalize the intended target to other relatable targets, this assay endpoint is annotated to the nuclear receptor intended target family, where the subfamily is non-steroidal.
Human liver HepG2 cells are transiently transfected with multiple reporter transcription units (MRTUs) in 6-well plates using FuGene 6 reagent (Roche; 3 ml FuGene/1 mg DNA). The MRTU constructs are regulated by a cis-regulating element (promoter). […] A major difference between the CIS and TRANS system is that in CIS activities of endogenous TFs are measured, whereas the TRANS assay evaluates changes in activities of exogenous, chimeric NR-Gal4 proteins. […] At the end of 24 hour incubation, total RNA was isolated using TriZol reagent (Invitrogen). The isolated RNA is then reverse-transcribed using oligo(dT) primer and Mo-MLV reverse transcriptase (Invitrogen) with DNAse I (Ambion) treatment for 30 min. The one-tenth of the produced cDNA was amplified by PCR using Taq DNA polymerase (Invitrogen) and two reporter sequence-specific primers. The PCR products were fluorescently labeled by primer extension with 6-arboxyfluorescein (6-FAM) 5'-labeled reporter sequence-specific primer (2 min at 95 C, 20 s at 68 C and 10 min at 72 C) and these products were digested with 5U of HpaI (New England Biolabs) for 2h at 37 C. The fragments were purified using Qiaquick PCR columns (Qiagen), analyzed on an ABI 3130xL genetic analyzer (Applied Biosystems) with peak positions identified by using a set of X-rhodamine (ROX)-labeled MapMarker1000 molecular weight standards (BioVentures). The raw capillary electrophoresis data was processed using Attagraph software (Attagene).
Consider `O=[N+]([O-])c1ccc(Oc2ccc(Cl)cc2Cl)cc1`, for which the AC50 (as a rule, the concentration at which the activity in the assay is half-maximal) was 22.5 µM (active). Regarding `ClC1=C(Cl)[C@]2(Cl)[C@H]3[C@H]([C@@H]4C=C[C@H]3C4)[C@@]1(Cl)C2(Cl)Cl`, the outcome was inactive. The same measure, in the same setting: the result for `O=C(Nc1ccccc1)c1ccccc1I` reads “inactive”; that for `CN(C)C(=O)Nc1ccc(Cl)cc1`, “inactive”. On the same count and under the same terms, the result for `Nc1ccc([N+](=O)[O-])cc1` reads “inactive”; that for `O=P(OCCCl)(OCCCl)OCCCl`, “inactive”; that for `Oc1ccc2ccc3cccc4ccc1c2c34`, “inactive”.

In the case of `CCC12COCN1COC2`, the result was inactive. Still for that read-out and setting: with `CN(C)[C@@H]1C(=O)C(C(N)=O)=C(O)[C@@]2(O)C(=O)C3=C(O)c4c(O)cccc4[C@@](C)(O)[C@H]3C[C@@H]12` the entry was “inactive”.

For `Cc1cc(N=Nc2ccccc2C)ccc1N`, the AC50 was 33.4 µM (active). As to `CCOc1cccc(C2(N3CCN(c4ccccc4)CC3)CCC(C)CC2)c1` (stereo not given), the outcome was inactive. On the same count and under the same terms, with `O=C1CCCO1` the entry was “inactive”; with `CCCCOC(=O)c1ccccc1C(=O)OCc1ccccc1`, “inactive”. Same read-out and setting: with `Cc1ccc(N=C=O)cc1N=C=O` the entry was “inactive”. As to `CC(C)(OOC(C)(C)c1ccccc1)c1ccccc1`, the AC50 was 25.3 µM (active). The same measure, in the same setting: with `Clc1ccc(C(c2ccc(Cl)cc2)C(Cl)Cl)cc1` the figure was 56.8 µM (active).

For the molecule `CS(=O)(=O)NC(=O)c1cc(Oc2ccc(C(F)(F)F)cc2Cl)ccc1[N+](=O)[O-]`, the outcome was inactive. Same read-out and setting: the result for `COC(=O)Nc1nc2ccccc2[nH]1` reads “inactive”; that for `C[C@]12C=CC3=C4CCC(=O)C=C4CC[C@H]3[C@@H]1CC[C@@H]2O`, “inactive”.

With `Cc1ccc([N+](=O)[O-])cc1`, the outcome was inactive. The same measure, in the same setting: the result for `OCCOCCO` reads “inactive”; that for `CCC(C)c1ccc(O)cc1` (stereo not given), “inactive”. `CC(C)(C)C(O)(CCc1ccc(Cl)cc1)Cn1cncn1` (stereo not given): the result was inactive. Take `Nc1ccc(Cc2ccc(N)cc2)cc1`: the result was inactive. With `CCNS(=O)(=O)C(F)(F)C(F)(F)C(F)(F)C(F)(F)C(F)(F)C(F)(F)C(F)(F)C(F)(F)F`, the half-maximal activity concentration (AC50) is 96.5 µM (active) and 61.9 µM (active) and 34.7 µM (active). `Cn1cc(-c2ccccc2)c(=O)c(-c2cccc(C(F)(F)F)c2)c1`: the outcome was inactive. Consider `CC(C)(O)c1cnn2c(-c3ccc(F)c(-c4c(F)cccc4C#N)c3)cnc2n1`, for which the AC50 is 0.785 µM (active). With `CCN(CC)CCO`, the outcome was inactive. The same measure, in the same setting: the result for `CCC[CH2][Sn]([Cl])([CH2]CCC)[CH2]CCC` reads “inactive”; that for `CCCSC(=O)N(CCC)CCC`, “inactive”. Still for that read-out and setting: the result for `CCCCCCCCOC(=O)c1ccc(C(=O)OCCCCCCCC)c(C(=O)OCCCCCCCC)c1` reads “inactive”. With `Cc1ccc(N)c(N)c1`, the outcome was inactive. On the same count and under the same terms, with `CCCCCOC(=O)c1ccccc1C(=O)OCCCCC` the entry was “inactive”; with `CNC(=O)Oc1cccc2c1OC(C)(C)C2`, “inactive”; with `C=CCc1ccc2c(c1)OCO2`, “inactive”.

Consider `Nc1cc(Cl)cc(C(=O)O)c1Cl`, for which the result was inactive. With `C1=Cc2cccc3cccc1c23`, the result was inactive. Regarding `c1ccc2c(c1)-c1cccc3cccc-2c13`, the outcome was inactive.

For the molecule `Cc1cccc(N)c1N`, the result was inactive.

In the case of `CCOC(=O)[C@]1(c2ccccc2)Oc2ccccc2[C@@H]1N`, the concentration at half-maximal activity (AC50) was 9.64 µM (active).
